Data reported in PubChem BioAssay AID602342 (Broad Institute, 2012).
Screen size: about 340,000 compounds; about 1,000 (0.29%) were called active. The entries come from a sample that favours actives as a whole. A number with no mark means an inactive call.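 Rule for the calls: active = mean replicate activation score at least 90 and every replicate individually at or above 90; inconclusive = only one of the two criteria met; inactive = neither criterion met.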

Assay: compounds raising miR-122 luciferase sensor output – cell-based, single point, plate reader, miR-122 inhibitor project, primary screen (AID 602342);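 note: higher luciferase means less miR-122 activity so hits act as miR-122 inhibitors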
Details: Huh7 miR-122 Renilla luciferase sensor, 48 h, stronger effect = higher value; at 12.5 µM unless noted

| Compound | activation (reporter increase) |
| --- | --- |
| COc1ccc(-n2nnnc2C(c2cccc3ccccc23)N2CCC(n3c(=O)[nH]c4ccccc43)CC2)cc1 (stereo not given) | -6.36% |
| C[C@]12CC[C@H](O)C[C@H]1CC[C@@H]1C2CC[C@]2(C)[C@@H](C3=CC(=O)OC3)[C@@H](O)C[C@]12O (stereo not given in full) | 339% (active) |
| COC(=O)[C@H]1[C@H](CO)[C@H]2Cn3c(ccc(-c4ccccc4F)c3=O)[C@@H]1N2C(=O)C1CCC1 | 3% [at 16.7 µM] |
| C[C@]12CCC3C(CC[C@H]4C[C@@H](O)CC[C@]34C)C1CC[C@@H]2O (stereo not given in full) | -9.92% |
| C[C@]12CCC3C(CC[C@H]4C[C@@H](O)CC[C@]34C)C1C[C@@H](O)[C@H]2O (stereo not given in full) | -6.69% |
